Measurements: PubChem BioAssay (NCI)
The panel holds about 79,000 compounds, 15% with a hit somewhere; the sample as a whole holds those more often. Values without a mark were called inactive. The source made the active and inactive calls. No stated cut-off is given here; in the data, active means growth inhibition above about 70%; inactive means the rest.

Columns and labels:
[1] = NCI Yeast Anticancer Drug Screen. Data for the rad50 strain (AID 155);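 further: 0% = growth of vehicle-only cultures of the same strain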; conditions: S. cerevisiae rad50 strain growth inhibition; at 50.0 µM; hits give high values
Method in brief: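 Yeast carrying a defined DNA repair defect were exposed to test compounds, and growth was compared with vehicle-treated controls to give percent inhibition.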

[2] = NCI Yeast Anticancer Drug Screen. Data for the mec2-1 strain (AID 157); conditions: S. cerevisiae mec2-1 strain, at 50.0 µM, hits give high values
Method in brief: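 Each compound was tested on mec2-1 yeast, a strain altered in DNA damage repair or cell cycle control. Growth inhibition is reported relative to vehicle.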

[3] = NCI Yeast Anticancer Drug Screen. Data for the sgs1 mgt1 strain (AID 161);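 further: 0% = growth of cultures given vehicle only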; conditions: S. cerevisiae sgs1 mgt1 strain, at 50.0 µM, hits give high values
Method in brief: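 Test agents were incubated with a DNA-repair-mutant yeast strain. Growth was then read and compared against vehicle-treated controls.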

[4] = NCI Yeast Anticancer Drug Screen. Data for the cln2 rad14 strain (AID 165);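 further: 0% = growth equal to vehicle treated cultures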; conditions: S. cerevisiae cln2 rad14 strain, at 50.0 µM, hits give high values
Method in brief: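 Test compounds were added to cln2 rad14 yeast cultures; inhibition of growth was then determined by comparison with vehicle treatment.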

[5] = NCI Yeast Anticancer Drug Screen. Data for the bub3 strain (AID 167); conditions: S. cerevisiae bub3 mutant strain, at 50.0 µM, hits give high values
Method in brief: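 Compounds were applied to a genetically altered yeast strain carrying a cell-cycle control defect. Growth inhibition was scored against vehicle-treated controls.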

[6] = NCI Yeast Anticancer Drug Screen. Data for the mlh1 rad18 strain (AID 175); conditions: S. cerevisiae mlh1 rad18 strain growth inhibition; at 50.0 µM; hits give high values
Method in brief: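 Inhibition values reflect reduced growth of mutant yeast versus vehicle-treated controls following compound exposure; the mutations affect DNA damage repair.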

Row | Compound | growth inhibition [1] | growth inhibition [2] | growth inhibition [3] | growth inhibition [4] [%] | growth inhibition [5] [%] | growth inhibition [6]
1 | NCCCCCC(=O)O | -37.5% | -25.4% | -17.6% | 8.2 | -22 | -8.4%
2 | CCOC(=O)NC(N)=O | 11.3% | -1.45% | 14.2% | -8.1 | 0.4 | 6.85%
3 | CCCCCCC#CC(=O)OC | -3.05% | -21.6% | 1.5% | 15.4 | -11.6 | 24.4%
4 | Cc1ccc(N)cc1S(=O)(=O)O | 29.8% | -10.6% | -9.45% | -14.8 | 3 | 21.6%
5 | Nc1nc2ncn(COC(CO)CO)c2c(=O)[nH]1 | 7% | 6.9% | -2.3% | 18.6 | 0.85 | 20.1%
6 | Cc1ccc(Cl)cc1NC(=O)C(Br)C(Br)c1ccccc1 (stereo not drawn) | 20.6% | -7.7% | 11.9% | 0.85 | -0.1 | 6.2%
7 | Nc1ccccc1SC1CC(=O)N(c2ccc(I)cc2)C1=O (stereo not drawn) | -6.8% | -15.7% | -7.5% | 13.8 | 9.55 | 2.35%
8 | CN(C)CCC(=O)c1cccnc1 | 9.9% | -17.1% | -3.35% | -4.8 | 5.65 | -1.2%
9 | CC(=O)Oc1cc(C(C)C)c(OCCN(C)C)cc1C | -0.15% | 10.3% | 0.45% | -3.6 | -0.5 | -4.1%
10 | Cc1[nH]c(=O)[nH]c(=O)c1/C=C/C(=O)NC(CO)CS(C)=O (stereo not drawn) | -1.5% | -7.15% | 0.75% | 6.1 | 0.75 | 7.05%
11 | COc1ccc2c(c1OC)C1=NCCc3cc4c(cc3C1(OC)C2=O)OCO4 (stereo not drawn) | -7.15% | 0.75% | 7.05% | 16.8 | 13.7 | -1.2%
12 | COc1cccc(/C=N\c2nc(-c3ccccc3Cl)cs2)c1O | 44% | 5.15% | 32.4% | 21.9 | 39.6 | 27.4%
13 | CCN(CC)CCSCCSCCN(CC)CC | -24.7% | -1.55% | -3.05% | -39 | 8.65 | -10.3%
14 | CC(C)CCCC(C)C1CCC2C3CCC4CC(=O)/C(=C\O)CC4(C)C3CCC12C (stereo not drawn) | 70.3% (active) | 51.5% | 79.4% (active) | 38.6 | 25.6 | 67.2%
15 | NC(=O)c1ccc(Cl)c([N+](=O)[O-])c1 | 8.2% | 2.85% | -7.3% | 6.45 | -31.3 | 2.15%
16 | CCOC(=O)C(CCCN=C(N)NC(=O)OCc1ccccc1)NC(=O)C(C(C)C)N1C(=O)c2ccccc2C1=O (stereo not drawn) | 93% (active) | 78.5% (active) | 96.2% (active) | 52 | 48.9 | 96% (active)
17 | COc1ccc(Cc2cc(OC)c(OC)c(OC)c2)cc1 | 13.2% | -0.3% | 7.7% | 0 | 31.8 | -27.6%
18 | CS(=O)(=O)OCCN1C(=O)CNC1=O | 4.6% | 8.35% | -9.45% | -27.8 | 9.55 | -2.7%
19 | O=C1CCC(=O)N1Cl | 1.05% | -1% | -3.6% | -13.3 | -5.75 | -13.8%

Row | Compound | growth inhibition [1] | growth inhibition [2] | growth inhibition [3] | growth inhibition [4] [%] | growth inhibition [5] [%] | growth inhibition [6]
20 | c1ccc(B2O[C@H]3CCCC[C@@H]3O2)cc1 | 2.15% | 13.9% | -1.3% | 12.8 | 1.25 | 21.4%
21 | CC1CCCN(C(=O)Nc2ccccc2)C1 (stereo not drawn) | 14.4% | -0.8% | -10.2% | 10.4 | 4.65 | 1.15%
22 | CC(C)CC(=O)c1ccccn1 | -10.1% | -30.9% | -16.1% | 7.95 | -19 | -0.35%
23 | CC(C)(C)[Si](C)(C)OCC1OC(n2cnc3c(N)ncnc32)C(O)C1O (stereo not drawn) | -12.4% | -15.2% | 4.85% | -0.2 | 3.5 | -2.35%
24 | CN(C)c1ncnc2cn[nH]c12 | 3.6% | -5.75% | 0.25% | 5.7 | 17.4 | 0.6%
25 | OC(c1cccc(Cl)c1)C(Cl)Cl (stereo not drawn) | -2.55% | -9.45% | -22% | -4.15 | -14.5 | 1.95%
26 | COC(=O)c1c2c(cc3c1CC1(Cc4cc5c(c(C=O)c4C1)CCC5)C3)CCC2 (stereo not drawn) | -50.6% | -23.4% | 8.25% | 1.55 | 14.4 | 4.8%
27 | ClCCOC(c1ccc(Cl)cc1)c1ccc(Cl)cc1 | -1.6% | 3.5% | -4.55% | -12.9 | 0.45 | 19.8%
28 | CCCC(=O)Oc1ccc(CC)cc1 | 25.5% | 15.4% | 8.75% | -20.4 | 14.5 | 20.9%
29 | C=C(Br)CNC(=O)c1ccccc1 | 7.5% | -3.45% | -1.35% | -39.4 | 21.4 | 5.2%
30 | c1ccc2cc(Nc3ccc(Nc4ccc5ccccc5c4)cc3)ccc2c1 | 0.25% | 4.4% | 12.3% | 14.7 | 27.2 | 2.6%
31 | CC(C)NC(=O)OCc1c(COC(=O)NC(C)C)c(S(C)(=O)=O)n2c1CCC2 | 3.65% | -4.7% | -15.3% | 7.9 | -1.3 | 6.8%
32 | CN(C)C(=S)N(C)C | -37.1% | -33% | -17.4% | 0.45 | -23.2 | -23.7%
33 | Cc1ccc(N(C)C(=O)Nc2ccccc2)c(C)c1 | 4.1% | 3.6% | 8.6% | -20.6 | 4.55 | -12.8%
34 | COC(=O)CCC(=O)c1ccc2c(c1)CCC2 | -3.25% | -26.2% | 17.2% | 3 | 33.5 | 7.65%
35 | COc1ccc(COC(=O)Nc2cccc(Cl)c2C)cc1 | -1.2% | 8.95% | 14.8% | -25.7 | -8.85 | -3.2%
36 | CN/N=C(\C(=O)Nc1ccc([N+](=O)[O-])cc1[N+](=O)[O-])C1NC(=O)NC1=O (stereo not drawn) | 23.8% | 20.1% | 1.95% | 5.05 | 15.9 | -10.9%
37 | OCC(O)C(O)C(O)C(Sc1ccccc1)Sc1ccccc1 (stereo not drawn) | 7.15% | 11.8% | 7.4% | 8.3 | -7.25 | 16.8%
38 | CCc1ccc2c(c1)C(C)(CC)CCC2C (stereo not drawn) | -2.45% | -6.5% | -16.4% | -43 | -8.95 | 8.7%
